Results from PubChem BioAssay (EPA / NIEHS).
Active and inactive are the calls of the source. Rule for the calls: active = hit-call score of the fitted dose curve at least 0.9, where 1 is the maximum; inactive = score below 0.9.

Assay: ATG_BRE_CIS: Attagene CIS-FACTORIAL HepG2 Assay for human Bone Morphogenetic Protein (BMP) Response Element (BRE) (AID 2282933)
Conditions: HepG2 BMP response element reporter, Attagene transcription factor profiling; actives raise or lower the signal
How it was run: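 Multiplexed cis-reporter assay, HepG2, 24 h exposure. mRNA from reporter units quantified via RT-PCR/CE; DMSO baseline; bidirectional curve fit.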
In the case of `Nc1ccc(-c2ccc(N)c(N)c2)cc1N`, the outcome is reported as “inactive”. In the case of `CCOP(O)OCC`, the outcome is reported as “inactive”. For `C#CC1(O)CCCCC1`, the outcome was “inactive”. With `O=c1[nH]c(Cl)c(Cl)cc1Cl` the outcome was “inactive”. In the case of `CCC(C)c1cc(C(C)(C)C)cc(-n2nc3ccccc3n2)c1O` (centres undefined), the outcome is reported as “inactive”. With `[CH3][Sn]([Cl])([Cl])[Cl]` the outcome was “inactive”. In the case of `Nc1c(Cl)c(Cl)c(Cl)c(Cl)c1Cl`, the outcome is reported as “inactive”. In the case of `COC(=O)c1ccccc1S(=O)(=O)NC(=O)Nc1nc(C)cc(C)n1`, the outcome is reported as “inactive”. For `Nc1ccccc1C(=O)OCCc1ccccc1`, the outcome was “inactive”. In the case of `N#Cc1cccc(C#N)c1`, the outcome is reported as “inactive”. In the case of `O=C(O)CCCc1ccc(N(CCCl)CCCl)cc1`, the outcome is reported as “inactive”. For `Nc1cc(Cl)cc(Cl)c1`, the outcome was “inactive”. For `COc1ncc(F)c2nc(S(=O)(=O)Nc3c(F)cccc3F)nn12`, the outcome was “inactive”. With `COC(C)(C)CCC[C@H](C)C/C=C/C(C)=C/C(=O)OC(C)C` the AC50 was 84.6 µM (active). In the case of `[CH3][Sn]([CH3])([Cl])[Cl]`, the outcome is reported as “inactive”. For `BrCBr`, the outcome was “inactive”. With `CCc1cccc(C)c1N(C(=O)CCl)[C@@H](C)COC` the outcome was “inactive”. For `O=P1(NCCCl)OCCCN1CCCl` (centres undefined), the outcome was “inactive”. In the case of `CC(Cc1ccc(C(C)(C)C)cc1)CN1C[C@@H](C)O[C@@H](C)C1` (some centres undefined), the AC50 is reported as 50.3 µM (active). For `O=C(O)c1cc[c]([Hg][Cl])cc1`, the outcome was “inactive”. For `C[N+](C)(C)CC(=O)O`, the outcome was “inactive”. In the case of `O=S(=O)(c1ccccc1)c1ccccc1`, the outcome is reported as “inactive”. With `Clc1ccc(-c2ccccc2)cc1` the outcome was “inactive”. For `CN(C)C(=O)C(c1ccccc1)c1ccccc1`, the outcome was “inactive”. With `C=CCc1ccc(OC(=O)Cc2ccccc2)c(OC)c1` the outcome was “inactive”. In the case of `O=P(O)(Oc1ccccc1)Oc1ccccc1`, the outcome is reported as “inactive”. For `CC1CCCC1.[C-]#[O+].[C-]#[O+].[C-]#[O+].[Mn]`, the outcome was “inactive”. With `O=C(O)COc1ccccc1` the outcome was “inactive”. With `[Cl][Sb]([Cl])[Cl]` the outcome was “inactive”. With `CCC(=O)c1ccc(Cl)cc1` the outcome was “inactive”. In the case of `Cc1ccc(N(SC(F)(Cl)Cl)S(=O)(=O)N(C)C)cc1`, the outcome is reported as “inactive”. With `CC1(C)CC(=O)CC(C)(C)N1[O]` the outcome was “inactive”. In the case of `SCc1ccco1`, the outcome is reported as “inactive”. With `O=CNC(N1CCN(C(NC=O)C(Cl)(Cl)Cl)CC1)C(Cl)(Cl)Cl` (centres undefined) the outcome was “inactive”. In the case of `Oc1cc(Cl)ccc1Cl`, the outcome is reported as “inactive”. For `O=[N+]([O-])c1cc(C(F)(F)F)c(Cl)c([N+](=O)[O-])c1Cl`, the outcome was “inactive”. With `C[C@]12CCC(=O)C(O)=C1CC[C@@H]1[C@@H]2CC[C@]2(C)C(=O)CC[C@@H]12` the outcome was “inactive”. In the case of `CSc1nc(N=[N+]=[N-])nc(NC(C)C)n1`, the outcome is reported as “inactive”. With `O=[N+]([O-])O.O=[N+]([O-])O.[Cd]` the outcome was “inactive”.
